Measurements reported in the supplement of paper PMC10127200.
Counter-ions that a name gives are not always drawn.

Columns and labels:
Experiment in all cases: Euclidean distance of Cell Painting phenotypic profile (signed KS, 77 features) to DMSO centroid (dimensionless distance); 5 or 10 uM (library dependent); higher = stronger phenotypic change vs DMSO (phenoactivity)
Conditions in all cases: 48 h
786-O = tested on: 786-O
Summary of the method: (§1)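 At 10 or 5 uM, as set by the library, and 0.1% DMSO final, compounds were applied for 48 h to five cancer lines and one healthy fibroblast line. Stained cells were imaged confocally at 20X in 9 fields per well, and Harmony extracted 77 features scored as signed Kolmogorov-Smirnov statistics against vehicle wells on the same plate. Profiles underwent plate-position correction, correlation weighting and replicate averaging at the top dose. Phenoactivity is the Euclidean distance from each such profile to the median vehicle profile.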

A549 = tested on: A549
Summary of the method: as §1

DU145 = tested on: DU145
Summary of the method: as §1

FB = tested on: FB
Summary of the method: as §1

HEPG2 = tested on: HEPG2
Summary of the method: as §1

OVCAR4 = tested on: OVCAR4
Summary of the method: as §1

Row | Structure (SMILES) | Euclidean distance (786-O) | Euclidean distance (A549) | Euclidean distance (DU145) | Euclidean distance (FB) | Euclidean distance (HEPG2) | Euclidean distance (OVCAR4)
1 | CN(C)CCOC(=O)C(c1ccccc1)C1(O)CCCC1 (stereo not drawn) [Cyclopentolate Hydrochloride] | 1.16 | 0.28 | 0.841 | 1.15 | 0.601 | 1.57
2 | COc1cc2c(Oc3ccc4[nH]c(C)cc4c3F)ccnc2cc1OCC1(N)CC1 [Anlotinib (AL3818) dihydrochloride] | 3.26 | 3.7 | 2.73 | 3.46 | 3.11 | 3.17
3 | CC(C)Cc1ccc(C(C)C(=O)OCc2ccccn2)cc1 (stereo not drawn) [Ibuprofen piconol] | 1.39 | 0.595 | 0.983 | 0.788 | 0.518 | 1.2
4 | C[C@]1(Cn2ccnn2)[C@H](C(=O)O)N2C(=O)C[C@H]2S1(=O)=O [Tazobactam] | 0.708 | 0.639 | 0.78 | 0.984 | 0.41 | 0.673
5 | CN(C)CC(c1ccc(O)cc1)C1(O)CCCCC1 (stereo not drawn) [Desvenlafaxine] | 0.678 | 0.707 | 0.899 | 0.932 | 0.34 | 1.95
6 | O=C1CCc2cc(OCCCCc3nnnn3C3CCCCC3)ccc2N1 [Cilostazol] | 1.11 | 0.94 | 1.56 | 1.21 | 0.849 | 1.26
7 | C[C@@H]1O[C@@H](OC[C@H]2O[C@@H](Oc3c(-c4ccc(O)c(O)c4)oc4cc(O)cc(O)c4c3=O)[C@H](O)[C@@H](O)[C@@H]2O)[C@H](O)[C@H](O)[C@H]1O [Rutin] | 1.11 | 0.756 | 0.783 | 0.933 | 0.632 | 0.909
8 | O=C(Cn1ccnc1[N+](=O)[O-])NCc1ccccc1 [Benznidazole] | 1.16 | 1.1 | 1.58 | 1.03 | 0.581 | 1.14
9 | O=C(O)c1ccc2c(c1)nc(Nc1cccc(Cl)c1)c1ccncc12 [CX-4945 (Silmitasertib)] | 1.47 | 1.44 | 2.54 | 1.55 | 1.4 | 1.25
10 | CC[C@]1(O)C[C@H]2CN(CCc3c([nH]c4ccccc34)[C@@](C(=O)OC)(c3cc4c(cc3OC)N(C=O)[C@H]3[C@@](O)(C(=O)OC)[C@H](OC(C)=O)[C@]5(CC)C=CCN6CC[C@]43[C@@H]65)C2)C1 [Vincristine] | 3.12 | 2.61 | 4.78 | 3.47 | 3.99 | 2.86
11 | CN(C)CC[C@H](CSc1ccccc1)Nc1ccc(S(=O)(=O)NC(=O)c2ccc(N3CCN(Cc4ccccc4-c4ccc(Cl)cc4)CC3)cc2)cc1[N+](=O)[O-] | 0.812 | 2.83 | 1.36 | 0.853 | 0.522 | 1.01
12 | O=[N+]([O-])c1ccc2c(c1)S(=O)(=O)C=C2 [Stattic] | 5.16 | 2.51 | 2.61 | 3.89 | 1.16 | 4.56
13 | COc1cc2ncc(-c3ccccc3)nc2cc1OC [Tyrphostin AG 1296] | 1.46 | 1.34 | 1.58 | 1.3 | 1.42 | 1.6
14 | O=C1OC2(c3ccc(O)cc3Oc3cc(O)ccc32)c2ccccc21 [Fluorescein] | 0.775 | 0.447 | 0.83 | 0.881 | 1.12 | 1.27
15 | CC(C)(Sc1ccncc1-c1ccc(C#N)c2ccccc12)C(=O)O [Verinurad (RDEA3170)] | 0.821 | 0.673 | 0.864 | 1.25 | 0.457 | 1.2
16 | Nc1c(CC(=O)O)cccc1C(=O)c1ccc(Br)cc1 [Bromfenac Sodium] | 1.21 | 1.01 | 0.957 | 1.42 | 0.3 | 1.75
17 | Cc1cccc(C)c1NC(=O)C1CCCCN1C (stereo not drawn) [Mepivacaine HCl] | 1.26 | 0.773 | 0.454 | 1.28 | 0.483 | 0.914
18 | CC(NC(=O)c1ccccc1/N=C/c1c(O)ccc2ccccc12)c1ccccc1 (stereo not drawn) [Sirtinol] | 0.539 | 0.747 | 0.686 | 0.99 | 2.2 | 0.857
19 | O=C(c1ccc(Nc2nccc(-c3cc4ccccc4s3)n2)cc1)N1CCC(N2CCCC2)CC1 [IKK-16 (IKK Inhibitor VII)] | 3.91 | 4.2 | 3.04 | 4.35 | 4.29 | 4.4
20 | O=C1CN(/N=C/c2ccc(-c3ccc([N+](=O)[O-])cc3)o2)C(=O)N1 [Dantrolene sodium hemiheptahydrate] | 0.731 | 0.894 | 1.67 | 1.21 | 0.638 | 1.31
21 | Cc1cc(C(=O)NOCCO)c(Nc2ccc(I)cc2F)n(C)c1=O | 2.89 | 2.95 | 2.82 | 4.35 | 1.48 | 1.72
22 | C[C@]12CC[C@H](O)CC1=CC[C@@H]1[C@@H]2CC[C@]2(C)C(n3cnc4ccccc43)=CC[C@@H]12 [Galeterone] | 0.604 | 1.11 | 0.901 | 1.35 | 2.1 | 1.04
23 | CNC(=O)c1ccccc1Sc1ccc2c(/C=C/c3ccccn3)n[nH]c2c1 [Axitinib] | 3.11 | 3.76 | 3.18 | 3.27 | 2.51 | 3.92
24 | COC(=O)C1=C(C)NC(C)=C(C(=O)OCCN(C)Cc2ccccc2)C1c1cccc([N+](=O)[O-])c1 (stereo not drawn) [Nicardipine HCl] | 1.27 | 1.28 | 0.897 | 0.903 | 1.24 | 1.31
25 | O=C(O)c1cc(=O)c2ccccc2o1 [Chromocarb] | 1.02 | 0.437 | 0.751 | 1.04 | 0.887 | 0.727
26 | CC(C)(C)C(O)/C=C/c1ccc2c(c1)OCO2 (stereo not drawn) [Stiripentol] | 0.796 | 0.894 | 1.07 | 0.983 | 0.456 | 0.801
27 | CC(C)CCNc1ncccc1C(=O)N1CCN(Cc2ccccc2)CC1 | 0.757 | 0.542 | 0.821 | 0.894 | 0.864 | 0.631
28 | O=C(CCc1ccc(O)cc1)c1c(O)cc(O)cc1O[C@@H]1O[C@H](CO)[C@@H](O)[C@H](O)[C@H]1O [Phlorizin] | 0.911 | 1.18 | 0.673 | 0.849 | 1.02 | 0.783
